HT1080 IDH1KD tx – kills HT-1080 cells with IDH1 knockdown; HT-1080 IDH1 knockdown viability, ATP luminescence, 48 h; Potency, µM (top dose mostly 46.1 µM), inactives show top-dose activity, negative = toxicity, hits mostly cytotoxic; hit rate 2% among 360,000; AID 686971;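 also: 0% = DMSO wells and -100% = cell-free medium wells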
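After a 2 h attachment period, IDH1KD HT-1080 cells took pin-transferred compound for 48 h at 37 °C; ATP-based luminescence after 10 min room-temperature reagent incubation reported viability.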
DT40 TDP1 CPT – DT40-hTDP1 cell growth loss with CPT. chicken DT40 Tdp1-/-;hTDP1 cells + 20 nM CPT, ATP luminescence, 48 h. Potency, µM (top dose mostly 46.2 µM), for inactives: top-dose activity change, negative = growth inhibition, most hits filed as inhibitors. hit rate 12% among 420,000; also: % is scaled to controls: 0 for no effect and ±100 for the full control effect; nearly all actives have a fitted effect of over 55% in size
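Chicken DT40 Tdp1-/- cells stably complemented with human TDP1 were seeded at 400 cells/well in medium containing 20 nM camptothecin, exposed to pin-transferred compounds, and grown at 37 °C for at least 48 hr. Viability was read as ATP luminescence.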
HepG2 tox – kills HepG2 cells in TGF-b inhibitor counter-screen; HepG2 CAGA-GFP viability, ATP luminescence, 18 h; AID 588856; hit rate 0.76% among 410,000; Potency, µM (titrated, usually from 46.1 µM), without a hit: at the highest dose activity change, negative = cytotoxicity, usual class: cytotoxic
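CellTiter-Glo luminescence gave cytotoxicity after 18 hours at 37 degrees C. The cells were HepG2 CAGA-GFP in 1% FBS DMEM, stimulated with 500 pg/mL TGF-beta after compound addition. %Activity was normalised to no-cell wells (complete cell-killing) and DMSO (no toxicity), and curves were fitted and classified.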
HT1080-NT tox – kills 2HG-producing HT-1080-NT fibrosarcoma cells; HT-1080-NT fibrosarcoma viability, CellTiter-Glo ATP luminescence, 48 h; Potency, µM (doses to about 46.1 µM), without a hit: at the top dose activity, negative = less viability, most hits filed as cytotoxic; hit rate 1.6% among 360,000; AID 686970;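 also: NT is the 2HG producing partner of a matched IDH1 knockdown line; 0% = DMSO-treated cells and -100% = media-only wells without cells; nearly all actives have a fitted effect of over 55% in size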
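Fibrosarcoma NT cells, 750 per well in 5% FBS RPMI, were exposed to compound for 48 hours. Viability: CellTiter-Glo luminescence.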
TDP1 cell noCPT – qHTS for Inhibitors of human tyrosyl-DNA phosphodiesterase 1 (TDP1): qHTS in cells in absence of CPT. DT40 Tdp1-/- hTDP1 cells, no CPT, ATP luminescence, 48 h. Potency, µM (series often up to 46.2 µM), without a hit: at the top dose activity change, negative = growth inhibition, usual class: inhibitors. hit rate 15% among 420,000; also: % is scaled to controls: 0 for no effect and ±100 for the full control effect; nearly all actives have a fitted effect of over 55% in size
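Compound effects on proliferation are scored in DT40 Tdp1-/-;hTDP1 cells in the absence of CPT. ATP levels (CellTiter-Glo luminescence) are recorded after a ≥48 hr, 37 °C incubation.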
TGFb inhibitor – inhibitors of TGF-b signaling. Potency, µM (titrated, usually from 46.1 µM), for the others: at the top dose activity, negative = inhibition, actives largely listed as inhibitors. hit rate 1.2% among 410,000. AID 588855. HepG2 CAGA-GFP TGF-b/SMAD3 reporter, GFP fluorescence, 18 h; TGF-beta stimulated, 500 pg/mL final; also: % is scaled to controls: 0 for no effect and ±100 for the full control effect; nearly all actives have a fitted effect of over 65% in size
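Inhibition was scored as loss of TGF-beta-induced (500 pg/mL final, 18 hours, 37 degrees C) GFP in HEPG2 cells carrying a CAGA-GFP reporter, in DMEM with 1% FBS. Well GFP was summed per cell; Activity was normalised to unstimulated and stimulated DMSO wells, then concentration-response fitting.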
* hit, by the source's call; u = inconclusive; x = no result given. This is a sample that favours compounds with a hit; in the whole collection about 17% have one here. Calls follow the shape of the dose curve; as a rule, active = well fitted curve in the direction sought with a large enough effect; inconclusive = small, poorly fitted or top-dose-only effect, or another doubt; inactive = no such curve, though single readings can be large; an effect the other way counts as inactive or inconclusive. Potency is read from the fitted curve at half-maximal effect.

SMILES | HT1080 IDH1KD tx | DT40 TDP1 CPT | HepG2 tox | HT1080-NT tox | TDP1 cell noCPT | TGFb inhibitor
Cc1ccc(C)c(-n2nnc(-c3nc(-c4ccccc4C)no3)c2C)c1 | x | 16µM* | -4% | x | 15µM* | -1%
CCc1cccc2c(C(=O)CN3C(=O)NC4(CCc5ccccc54)C3=O)c[nH]c12 (centres undefined) | u | 4.6µM* | -68% | u | 4.6µM* | u
COC/C=C/C1=CC(=O)C[C@H](c2ccc3c(c2)OCO3)C1 | -4% | u | -30% | -16% | 18µM* | -16%
Oc1ccc(N2CCN(C(=S)NCCc3ccccc3)CC2)cc1 | 3.7µM* | 6.5µM* | 5% | u | 8.2µM* | 9%
CCc1ccc(OCC(=O)Nc2ccc(S(=O)(=O)N3CCOCC3)cc2)cc1 | -4% | -8% | 1% | 2% | -3% | -3%
COc1ccc(CCCNC(=O)C2(C)Cc3c(-c4ccc(C(N)=O)cc4)ccnc3O2)cc1 (centres undefined) | 6% | u | -1% | 4% | u | 35%
C/C(=N/NC(=O)c1ccc(O)cc1)c1cccc([N+](=O)[O-])c1 | 0% | 4% | 25% | 2% | -17% | 2%
CCc1ccc(S(=O)(=O)c2nnn3c2nc(NC(C)C)c2sccc23)cc1 | x | 21µM* | -1% | x | u | 36%
COc1ccccc1NC(=O)CSc1nc2ccccc2cc1Cc1ccccc1 | 1% | u | -21% | -4% | u | -16%
CC[C@@H](C)C(NC(=O)OC(C)(C)C)c1cn([C@@H](Cc2ccc(O)cc2)C(=O)N2CCN(C(=O)OC(C)(C)C)CC2)nn1 (some centres undefined) | -6% | u | -27% | 1% | u | -3%
CC(C)N1CCC(C)(C(=O)Nc2ccc(-n3cccc3)cc2)C1 (centres undefined) | 0% | u | -25% | 1% | u | 13%
CCOC(=O)c1ccc(NC(=O)CSc2nc3c(c(=O)n2C)SC(C)C3)cc1 (centres undefined) | -3% | 18µM* | -10% | 3% | 26µM* | u
O=C(c1ccc(CS(=O)c2ccccc2Cl)o1)N1CCN(c2cccc(Cl)c2)CC1 (centres undefined) | x | 0.26µM* | -34% | x | 0.52µM* | u
CCOC(=O)c1ccccc1S(=O)(=O)N1CCN(c2nc(-c3cccs3)nc3ccccc23)CC1 | 23% | 11µM* | x | 15% | 11µM* | x
CC1Cc2ccccc2N1C(=O)Cn1c(=O)oc2cc(S(=O)(=O)N3CCCCC3)ccc21 (centres undefined) | -14% | u | 1% | 0% | u | -7%
CCOC(=O)C1CCCN(S(=O)(=O)c2ccc(S(=O)(=O)N3CCCC3)cc2)C1 (centres undefined) | -1% | 4.6µM* | 2% | 0% | 3.7µM* | 8%
C=CCN1c2ccccc2[C@]23C[C@@H](C(=O)OC)N(C(=O)OCC)C2=NC(C(=O)OC)=C(C(=O)OC)[C@H]13 | 7% | u | -43% | 5% | -1% | u
COc1cc(Cl)c(C)cc1NC(=O)CNC(=O)Cn1ccc2ccccc2c1=O | x | -3% | 0% | x | -8% | -17%
O=C(CCn1cnc(-c2ccccc2)c1-c1ccccc1)N/N=C/c1ccccc1O | 15µM* | 5.2µM* | -43% | 13µM* | 4.6µM* | u
CCOC(=O)c1c(NC(=O)Cc2cccs2)sc(C(=O)N2CCCCC2)c1C | -12% | u | 1% | -3% | 9.2µM* | -18%
Cc1ccc(-c2nnc(Nc3ccc(O)cc3)c3ccccc23)cc1S(=O)(=O)NCC1CCCO1 (centres undefined) | x | u | 5% | x | 23µM* | 6.3µM*
Cn1c(CCN2CCCC2)nc2cc(NC(=O)COc3ccc(Cl)cc3)ccc21 | -23% | u | -29% | -4% | 16µM* | -19%
Oc1cccc(-c2nc3ccccc3s2)c1 | u | -29% | -7% | u | u | 2%
COc1ccc(C(=O)NNC(=S)NC(=O)c2cc(-c3ccccc3)nc3ccccc23)cc1 | u | u | -59% | u | 16µM* | 4%

High-throughput results: PubChem, National Center for Advancing Translational Sciences (NCATS)
